Data: PubChem BioAssay (NCI)
The panel holds about 83,000 compounds, 20% with a hit somewhere; the sample as a whole holds those more often.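 Step 1: grow cells in 96-well plates. Step 2: add test compound at a single concentration. Step 3: incubate 48 h. Step 4: record percent growth.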 Calls of active or inactive are those of the source. How the source made its calls: active means growth percent below 10; inactive means the rest.

Legend:
Experiment in all cases: NCI-60 one-dose screen, 48 h (100 = growth as untreated, 0 = no growth, -100 = all killed)
Conditions in all cases: 10 µM unless noted
[1] = test system: NCI-H23 lung
[2] = test system: NCI-H226 lung
[3] = test system: NCI-H322M lung
[4] = test system: HOP-62 NSCLC
[5] = test system: NCI-H460 lung
[6] = test system: HOP-92 NSCLC
[7] = test system: NCI-H522 lung
[8] = test system: A549/ATCC NSCLC
[9] = test system: 786-0 renal
[10] = test system: COLO 205 colon

Measured: growth

Cc1cc2c(c(=O)o1)C(c1ccc(OC(=O)N3CCOCC3)cc1)C(C#N)=C(N)O2 (configuration not stated)
inactive: [1] 97.4% | [2] 104% | [3] 93.1% | [4] 89.6% | [5] 107% | [6] 113% | [7] 98.9% | [8] 100% | [9] 99.2%

COc1ncc(-c2ccc3ncnc(Nc4cccc(Cl)c4)c3c2)cc1NS(=O)(=O)CCN1CCOCC1
inactive: [1] 21.4% | [2] 22.3% | [4] 17.5% | [5] 10.3% | [7] 14% | [9] 10.5%
active: [3] -17.1% | [6] -26.3% | [8] -4.57%

O=C(CNc1ccc(Cl)cc1)Nc1ccc(-c2nc3ccccc3s2)cc1
active: [7] -94.5%
inactive: [1] 39.1% | [2] 58.1% | [3] 80.3% | [4] 116% | [5] 87.1% | [6] 97.8% | [8] 89% | [9] 27%

CC(=O)C1CCC(C)=CC1=O (configuration not stated)
inactive: [1] 102% | [2] 104% | [3] 85.8% | [4] 111% | [5] 106% | [6] 96.9% | [7] 89.7% | [8] 98.3% | [9] 91.8%

COc1cccc(/C=C2\SC(N3CCN(c4ccccn4)CC3)=NC2=O)c1
inactive: [1] 95.5% | [2] 108% | [3] 88.8% | [4] 93.6% | [5] 107% | [6] 92.7% | [7] 71.6% | [8] 94.5% | [9] 108%

CS(=O)(=O)N(c1cc(-c2ccc3ncnc(Nc4cccc(Cl)c4)c3c2)cnc1Cl)S(C)(=O)=O
inactive: [1] 18.3% | [2] 30.1% | [4] 19.2% | [5] 14.1% | [7] 19.6% | [9] 17.5%
active: [3] -1.94% | [6] -20.5% | [8] 9.62%

CCCCCCOc1ccc(C2(Cl)c3ccccc3N(C)c3ccccc32)cc1
inactive: [1] 24.5% | [2] 29.5% | [3] 57.1% | [4] 82.4% | [6] 83.1% | [7] 55.4% | [8] 47.1% | [9] 47.2%
active: [5] -25.7%

NC(=S)NN=C1CCCCC1
inactive: [1] 89.5% | [2] 87.5% | [3] 99.3% | [4] 91.9% | [5] 97.8% | [6] 92.1% | [7] 70.3% | [8] 84.7% | [9] 106%

Cc1cc(Nc2nc(-c3ccc(F)cc3)nc3ccccc23)n[nH]1
inactive: [1] 57.3% | [2] 58.6% | [3] 65.5% | [4] 78.6% | [5] 35.6% | [6] 30.5% | [7] 27.7% | [8] 13.8% | [9] 56.9% | [10] 40.3%

COc1ccc(Cn2c(SC)nc(=O)n(Cc3ccc(Cl)cc3)c2=O)cc1
inactive: [1] 93.7% | [2] 106% | [3] 90.2% | [4] 94.6% | [5] 103% | [6] 90% | [7] 93.9% | [8] 87.9% | [9] 98.7% | [10] 98.8%

CCNCc1ccncc1
inactive: [1] 105% | [2] 103% | [3] 104% | [4] 104% | [5] 102% | [6] 107% | [7] 91% | [8] 99.4% | [9] 97.7% | [10] 106%

NC(=O)NNC(=O)c1ccccc1
inactive: [1] 103% | [2] 106% | [3] 109% | [4] 107% | [5] 103% | [6] 103% | [7] 107% | [8] 101% | [9] 101% | [10] 118%

Cc1ccc2nc(-c3c(CCCO)noc3N)[nH]c(=O)c2c1
inactive: [1] 130% | [2] 99.9% | [3] 89.6% | [4] 103% | [5] 108% | [6] 65.7% | [7] 103% | [8] 101% | [9] 98.6% | [10] 121%

Cc1ccc2c(c1)C(=O)C(c1c(-c3[nH]c(=O)c4ccc(C)cc4c3O)c(O)c3ccccc3c1O)=NC2=O
inactive: [1] 15.5% | [3] 38.8% | [6] 38.7% | [8] 21.8% | [9] 12.7% | [10] 69.9%
active: [2] -1.84% | [4] 8.69% | [5] -39.8% | [7] 7.58%

O=C(NCCc1c[nH]c2ccccc12)C1Cc2ccccc2CN1C(=O)c1ccco1 (configuration not stated)
inactive: [1] 127% | [2] 106% | [3] 87.3% | [4] 94.6% | [5] 114% | [6] 29.9% | [7] 78.6% | [8] 97.7% | [9] 104% | [10] 134%

CC(C)[C@H](CO)Nc1nc(Nc2ccc(C(=O)NCCNS(=O)(=O)c3cccc4c(N(C)C)cccc34)c(Cl)c2)c2ncn(C(C)C)c2n1
active: [4] 1.86% | [6] -9.2% | [7] -31.5% | [8] 0.602% | [9] -1.14% | [10] -69.3%
inactive: [1] 25.3% | [2] 22% | [3] 15.4% | [5] 16.2%

COC(=O)CC/C(C)=N\Nc1ccc([N+](=O)[O-])cc1
inactive: [1] 95.8% | [2] 76.3% | [3] 76.5% | [4] 59.7% | [5] 24.8% | [6] 92.7% | [7] 38.4% | [8] 24.6% | [9] 75.4% | [10] 54%

COc1cccc2cc(-c3cc4ccccc4[nH]3)c(=NC(=O)c3ccc(Cl)cc3)oc12
inactive: [1] 40.2% | [2] 83.2% | [3] 93.3% | [4] 57.7% | [5] 85.3% | [8] 65.5% | [9] 69.5% | [10] 100%
active: [6] -0.489% | [7] 9.69%

CCNC(=O)CCCCC(=O)c1c(C)[nH]c(/C=C2\N=C(c3ccc[nH]3)C=C2OC)c1C
active: [5] -65.1% | [6] -71.6% | [7] -91.7% | [8] 9.45% | [9] -51.9% | [10] 1.23%
inactive: [1] 35% | [2] 65.7% | [3] 37.9% | [4] 42.7%

COc1ncc(-c2ccc3ncnc(Nc4cccc(Cl)c4)c3c2)cc1N(S(C)(=O)=O)S(C)(=O)=O
active: [6] 7.62%
inactive: [1] 71.5% | [2] 64.5% | [3] 17.4% | [4] 79.1% | [5] 62.3% | [7] 52.2% | [8] 47.9% | [9] 79.5% | [10] 77.1%

COc1cc(CNC(=O)CCSc2nc3ccccc3c(=O)n2Cc2cc(OC)c(OC)c(OC)c2)cc(OC)c1OC
inactive: [1] 51.6% | [2] 70% | [3] 60.1% | [4] 29.3% | [5] 13.7% | [6] 44.6% | [7] 10.2% | [8] 35% | [9] 56.1% | [10] 25.8%

COc1cc(OC)c(C(=O)/C=C/c2cccc(C#N)c2)c(OC)c1
active: [1] -7.14% | [2] 3.93% | [3] -1.49% | [4] -9.93% | [5] 0.36% | [6] -5.88% | [7] -25.9% | [8] 2.27% | [9] 9.74% | [10] -6.79%

O=C1CCCCN1CCCCC#Cc1ccccc1C#Cc1ccccn1
inactive: [1] 101% | [2] 92% | [3] 85.7% | [4] 101% | [5] 115% | [6] 73.2% | [7] 112% | [8] 112% | [9] 102% | [10] 103%

CCN1C(=O)N(CC)C2Nn3c(s/c(=C\c4cccc(F)c4)c3=O)=NC21 (configuration not stated)
inactive: [1] 62.7% | [2] 96.1% | [3] 96.6% | [4] 68.1% | [5] 53.9% | [6] 49.1% | [7] 64.4% | [8] 72.5% | [9] 77.5% | [10] 70.7%

CC(=O)Nc1nc(C(=O)N2N=C(C)/C(=C/c3cccs3)C2=O)cs1
inactive: [1] 107% | [2] 101% | [3] 95.4% | [4] 99.1% | [5] 107% | [6] 99.1% | [7] 86.6% | [8] 101% | [9] 102% | [10] 104%

COc1ccc(-c2nnc(COc3ccc(NS(=O)(=O)c4ccc(OC)cc4)cc3F)o2)cc1
inactive: [1] 56.6% | [2] 57.9% | [3] 83.6% | [4] 93.9% | [5] 77.8% | [6] 70.9% | [7] 49.2% | [8] 62.8% | [9] 74.8% | [10] 70.6%

CC1=CNNc2c3ncnc-3ncn21
inactive: [1] 98% | [2] 99.7% | [3] 107% | [4] 95.4% | [5] 108% | [6] 94.7% | [7] 96.6% | [8] 100% | [9] 102% | [10] 106%

COc1ccc(S(=O)(=O)NCCNc2nccc(-c3c(-c4ccccc4)nc4sccn34)n2)cc1
inactive: [1] 37% | [2] 13.2% | [3] 45.9% | [4] 64.4% | [5] 23.6% | [6] 48.9% | [7] 41% | [8] 18.4% | [9] 32%
active: [10] 1.41%
